NLRP3 yeast inh – NALP3 inhibition in yeast. Yeast reconstituted NLRP3/ASC/caspase-1, beta-gal luminescence, 24 h. inhibition, % at 10 µM. 0.39% of 330,000 active;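 active means inhibition of 50% or more; inactive means inhibition below 50%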;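 further: plate controls were induced DMSO wells for no effect and uninduced yeast grown without galactose for full effect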
tim23-1 inh – tim23-1 yeast growth inhibition; S. cerevisiae tim23-1 growth, BacTiter-Glo luminescence, 24 h; inhibition, % at 20 µM; 1.3% of 330,000 active; AID 463212;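 active means growth inhibition of the mutant yeast at or above 50%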;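 further: temperature-sensitive mutant grown at 25 °C; plate controls were DMSO-treated mutant yeast for no effect and medium wells lacking yeast for full effect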
SKKanGAS inh – blocks kanamycin growth of S. pyogenes SKKanGAS strain | BacTiter-Glo, 6 h | inhibition, % at 7.5 µM | 1.3% of 300,000 active | AID 1662;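 active means mean replicate score, as percent of positive control median, at least 50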;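 further: strain carries kanamycin resistance gene driven by streptokinase promoter and grows in 40 µg/ml kanamycin; loss of luminescence reflects streptokinase promoter inhibition or plain growth inhibition; 0% = median of DMSO wells and 100% = positive control at its reference dose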
PfHsp90 yeast 2 – growth inhibition of yeast expressing Plasmodium Hsp90; inhibition, % at 9.4 µM; 0.32% of 310,000 active; S. cerevisiae expressing PfHsp90, BacTiter-Glo ATP, 48 h; yeast lacking PDR1 and PDR3 efflux regulators;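 active means every replicate shows inhibition above about 80%, whatever the replicate mean, limit read from the data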;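 further: 0% = DMSO neutral controls and 100% = 20 µM radicicol positive controls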
TIM10 inh – growth inhibitors of TIM10 yeast strain | S. cerevisiae TIM10 strain growth, BacTiter-Glo luminescence, 24 h | inhibition, % at 10 µM | 1.4% of 330,000 active;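 active means inhibition of 40% or more at the single tested concentration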;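 further: wild-type TIM10 isogenic control strain grown at permissive 25 °C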
tim10-1 inh – growth inhibitors of tim10-1 mutant yeast. S. cerevisiae tim10-1 ts strain growth, BacTiter-Glo, 24 h. inhibition, % at 20 µM. 2.2% of 330,000 active. AID 463190;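 active means inhibition of at least 40%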;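 further: mutant grown at 25 °C; 0% = DMSO wells with yeast and 100% = wells holding no yeast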
tim10 confirm – confirmation of TIM10 yeast growth inhibitors | 63% of 4,600 active | AID 463215 | shares compounds with TIM10 inh | S. cerevisiae tim10 strain growth, BacTiter-Glo luminescence, 24 h | inhibition, % at 10 µM;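 active means inhibition of yeast growth at or above a set limit in either of two replicates at 10 µM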;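 further: this counterscreen used the strain with wild-type TIM10; 0% = yeast with DMSO and 100% = medium wells lacking yeast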
Numbers without * were called inactive; nt = not tested or not shown. Compounds with a hit are over-represented: about 4.6% of the library has one in this group of screens.

SMILES	NLRP3 yeast inh	tim23-1 inh	SKKanGAS inh	PfHsp90 yeast 2	TIM10 inh	tim10-1 inh	tim10 confirm
Cn1cccc1/C=N/NC(=O)c1sc2ccccc2c1Cl	26	46	27	-46	46*	8	49*
Nn1c(SCc2c(F)cccc2F)nnc1-c1ccccn1	8	28	-1	-10	26	18	nt
O=C(COc1cccc(NC(=O)c2cccc([N+](=O)[O-])c2)c1)c1ccc(Br)cc1	15	29	15	-8	42*	29	31*
CCCN(C(=O)C1=COCCO1)c1c(N)n(Cc2ccccc2)c(=O)[nH]c1=O	20	0	-2	nt	4	-3	nt
COC(=O)CNc1nc(-c2ccccc2F)nc2ccccc12	30	16	-5	12	16	23	nt
CN(c1ccccc1)S(=O)(=O)c1ccc(NC(=S)NC(=O)c2ccccc2)cc1	1	13	10	-16	6	19	nt
O=C(/C=C/c1ccc2c(c1)OCO2)NCCSCc1ccc(Cl)cc1Cl	26	13	35	-31	41*	37	3
N#C/C(=C\c1ccc([N+](=O)[O-])o1)c1nc2ccccc2[nH]1	-4	-144	31	nt	59*	28	66*
COc1cccc(/C=N/n2cnc3cc(C)c(C)cc32)c1OC	22	27	1	-6	42*	35	36*
Cc1ccc(-c2nc3cc(C)ccc3o2)cc1	20	12	-6	-21	5	19	nt
CSC1=C(C#N)C(=O)NC(c2ccc(Cl)cc2)S1 (stereo not given)	6	44	1	0	46*	31	23
CN(c1ccccc1)S(=O)(=O)c1cccc(C(=O)OCC(=O)NCCCN2CCCC2=O)c1	-11	7	-7	21	13	13	nt
COc1ccc(Cl)cc1NC(=S)NCCc1ccc(S(N)(=O)=O)cc1	12	-9	6	-17	15	7	nt
CN(C(=O)c1cccc(NC(=O)Cc2cccc(NC(=O)C3CCN(C(=O)C4CCCC4)CC3)c2)c1)C1CC1	nt	nt	nt	15	nt	nt	nt
COc1ccc(S(=O)(=O)NNC(=O)c2ccccc2-n2cccc2)cc1	24	6	5	32	24	19	nt
COc1ccccc1N1C(=O)C=C(Sc2nc(C)cc(C)n2)C1=O	-13	-11	2	nt	42*	10	45*
CCOC(=O)c1cnn(-c2ccc(NS(=O)(=O)c3ccc(Cl)cc3)cc2)c1C(F)(F)F	14	28	55*	-11	52*	27	6
COc1cc(C=O)ccc1OCCSc1ccc(C)cc1	18	21	0	-6	-24	17	nt
O=C(Nc1ccccc1N1CCN(c2ccc(F)cc2)CC1)C12CC3CC(CC(C3)C1)C2	-9	3	13	-5	23	26	nt
Cc1ccc(C(=O)C(C)OC(=O)CN2C(=O)NC3(CCCC3)C2=O)cc1 (stereo not given)	20	4	-17	27	0	13	nt
CCOc1ccc(/C=N/NC(=S)Nc2c(C)cccc2C)cc1	27	31	11	-6	52*	36	4
O=C(c1ccccc1)c1cccc(NC(=O)c2ccco2)c1	37	42	0	-23	53*	36	60*
COc1cc(/C=C/C(=O)c2ccc(F)cc2)cc(OC)c1OC	-15	48	-4	11	42*	39	42*
COC(=O)c1cn(C(=O)c2cc(Br)ccc2Cl)c2ccccc12	-2	6	12	12	-1	2	nt
Oc1cccc(C=NN=C2c3ccccc3-c3ccccc32)c1	nt	nt	nt	-34	nt	nt	nt
Cn1c(=O)c2c(-c3ccccc3)n3c4ccccc4ncc3c2n(C)c1=O	18	17	1	nt	42*	24	-16
Cc1ccc(C)c(N(CC(=O)NC2CCCC2)S(=O)(=O)c2ccccc2)c1	-8	29	3	0	1	28	nt
COCC(C)n1c(C)cc(C(=O)COC(=O)c2c(C)nn(-c3ccccc3)c2C)c1C (stereo not given)	4	11	5	28	43*	35	-2
N/C(=N\OC(=O)c1cccc2ccccc12)c1ccccn1	22	49	-9	-16	55*	22	55*

Screens: PubChem, several laboratories
